This note sets out measurements from PubChem BioAssay AID2069 (Sanford-Burnham Center for Chemical Genomics, 2009).

About 210 (18%) of roughly 1,200 compounds were called active. A selection follows. A number with no mark means an inactive call. No stated cut-off is given here; in the data, active means inhibition above about 30%; inactive means the rest.

For orientation: inhibition means the drop in the measured response relative to a control, in per cent.

The experiment can be described thus: fluorescence readout artefact check – biochemical, HTRF, uHTS, artefact control for SUMOylation inhibitor project, confirmation (AID 2069). The note with it: HTRF interference counterscreen, at 35 µM, active compounds read high. A general note: In TR-FRET formats the signal depends on donor and acceptor labels being close together.
Consider `O=C(O)/C=C\c1cn(-c2ccccc2)nc1-c1cc2ccccc2o1`, for which the inhibition is 48.1% (active). For `COC(=O)c1ccccc1NC1=C/C(=N\S(=O)(=O)c2cccs2)c2ccccc2C1=O`, the inhibition was 1.7%. Under `CNS(=O)(=O)c1ccc2nc(NC(=O)/C=C/c3ccco3)sc2c1` stands 25.6%; under `COc1ccc2oc(=O)c(C(=O)NCc3ccco3)cc2c1`, 48.4% (active).

With `O=C1NNC(c2ccccc2)=N/C1=C\c1ccccc1Cl`, the inhibition was -7.9%. Take `N#Cc1c(-c2ccccc2)nc(SCC(=O)N2c3ccccc3Sc3ccccc32)[nH]c1=O`: the inhibition is 15.3%. As for `c1ccc2c3c(cc(N4CCOCC4)c2c1)OC1(N2CCOCC2)CCCCC1O3` (centres undefined), the figure is 16%. On to `CC(=O)Nc1ccc(S(=O)(=O)Nc2nc3ccccc3nc2Nc2ccc3ccccc3c2)cc1`, for which the inhibition was 18.6%.

On to `Cc1ccc(NC(=O)Cn2c(O)c(N=NC(=O)c3cc4ccccc4cc3O)c3ccccc32)cc1`, for which the inhibition was 8.55%.

With `CC1=NN(c2ccccc2)C(=O)/C1=C\c1ccc(Br)s1`, the inhibition is -10.7%. Turning to `COc1cc2cc(NC(C)=O)cc(NCc3ccccc3)c2cc1OC`, the inhibition is -19.9%.

For the compound `COc1ccc(C(=O)Nc2ccc(-c3nnn(CC(=O)NCc4ccco4)n3)cc2)cc1`, the inhibition is 26.7%. As for `Cc1ccc(NC(=O)c2ccccc2OCC(=O)Nc2cccc(Cl)c2C)nc1`, the figure is 7.7%; as for `O=C1C=C(O)CC(c2ccco2)C1` (centres undefined), 5.85%. Under `Cc1ccc(-c2[nH]ncc2/C=N/n2c(C)nc3ccccc3c2=O)cc1` stands -0.85%; under `COc1ccc(S(=O)(=O)N(C)c2ccc(C(=O)NCc3ccccn3)cc2)cc1`, -4.1%; under `Cc1c(CC(=O)N2CCN(C(=O)C3COc4ccccc4O3)CC2)c(=O)oc2c(C)c(O)ccc12` (centres undefined), 66.6% (active). As for `NNC(=O)c1oc2nc(-c3ccco3)cc(-c3ccco3)c2c1N`, the figure is 9.15%; as for `CCOC(=O)N1CCc2c(sc3c2c(=O)n(Cc2ccccc2)c(=O)n3CC(=O)NCCOC)C1`, -6.7%; as for `O=C(O)c1cc2cccc(S(=O)(=O)N3CCOCC3)c2cc1O`, 49.6% (active). On to `NC(=O)CC(NC(=O)Cc1ccc(Br)cc1)c1ccc(N2CCC(Br)CC2)c([N+](=O)[O-])c1` (centres undefined), for which the inhibition is 4.65%. For `COc1ccccc1C(=O)Nc1sc2c(c1C(=O)NCc1ccco1)CCCC2`, the inhibition is 33.8% (active). Under `CCOc1ccc2c(c1)C(NC(C)=O)C(=O)N2CCN1CCOCC1` (centres undefined) stands 37.8% (active); under `CCN(CC)CCNS(=O)(=O)c1ccc2c3c(cccc13)C(=O)N2`, 47.2% (active); under `CC1=NN(c2ccc(Cl)cc2)C(=O)C1C(c1ccccc1O)c1c(C)[nH]n(-c2ccc(Cl)cc2)c1=O` (centres undefined), -12.7%. For `O=C(NCc1ccccc1)Nc1cccn(Cc2ccccc2)c1=O`, the inhibition was -6.8%.

On to `OCCNC(=S)Nc1ccc2nsnc2c1`, for which the inhibition was 10.1%. Consider `O=C1c2ccccc2C(=O)C12OC2c1ccc(Cl)cc1` (centres undefined), for which the inhibition is 4.4%. Under `COCCN(CCOC)S(=O)(=O)c1ccc(C(=O)Nc2nc3c(s2)CCc2ccccc2-3)cc1` stands 36.7% (active).

On to `O=C(N/N=C/c1cc(Cl)cc([N+](=O)[O-])c1O)c1ccccc1NS(=O)(=O)c1cccs1`, for which the inhibition was 39.8% (active). Consider `Cc1ccc(NC(=O)CN2C(=O)S/C(=C\c3cc(Cl)c(OCC(=O)O)c(Cl)c3)C2=O)cc1`, for which the inhibition was 19.7%. As for `O=C(O)CSc1cc(C(=O)c2ccccc2O)cn2c(=O)c3c(-c4ccccc4)csc3nc12`, the figure is 7.6%. Under `O=C(Nc1ccc2oc(-c3ccc4ccccc4c3)nc2c1)c1ccc2c(c1)OCCO2` stands 8.15%; under `COc1ccc(-c2csc(NC(=S)NC(=O)/C=C/c3ccco3)n2)cc1OC`, 10.6%.

As for `COc1ccc(C(=O)Nc2ccc(-c3nnn(CC(=O)N4CCN(C(=O)c5ccco5)CC4)n3)cc2)cc1`, the inhibition is 25.6%. Turning to `O=C(NC(=S)Nc1cccc2c(O)cccc12)c1ccco1`, the inhibition was -6.9%.

Take `Nc1ccc2nc(-c3ccccc3)sc2c1`: the inhibition was 66% (active). `CC1=NN(c2ccc(F)cc2)C(=O)C1C(c1cccc(O)c1)c1c(C)[nH]n(-c2ccc(F)cc2)c1=O` (centres undefined): the inhibition is -9.8%.

As to `COc1ccc2c(C)c(C(=O)NCC(C)O)oc2c1OC` (centres undefined), the inhibition was 38% (active).

For `O=C(CSc1nnc(SCc2ccc(Cl)cc2)s1)N/N=C/c1c[nH]c2ccccc12`, the inhibition is 9.75%. As for `O=C(N/N=C/c1ccc([N+](=O)[O-])o1)c1cc2c(ccc3ccccc32)o1`, the figure is 20.9%. Consider `CCN(c1ccccc1)c1cc2ccccc2c(=O)[nH]1`, for which the inhibition is 37% (active). As for `COc1cc(/C=C2/C(=O)N(c3ccccc3)N=C2C)ccc1OS(=O)(=O)c1ccccc1`, the figure is -23.2%; as for `CN(C)c1cccc(C(=O)OCc2cc(=O)oc3cc(O)ccc23)c1`, 3.4%; as for `COCCN(CCOC)c1nc(N)c2c(N)nc3c(c2c1C#N)CC(=O)N3Cc1ccc(Cl)cc1`, 27.9%. Turning to `C=CCn1c(N)c(C(=O)Nc2ccccc2)c2nc3ccccc3nc21`, the inhibition is 20.9%. On to `Cc1ccccc1C(=O)Nc1cccc(C(=O)N/N=C/c2cc(Cl)cc([N+](=O)[O-])c2O)c1`, for which the inhibition was -53.5%.

For the compound `CNc1nnc(-c2cc3ccccc3oc2=O)s1`, the inhibition was 23.1%. As for `CCCCCn1c(N)c(C#N)c2nc3ccccc3nc21`, the inhibition is 16.7%. Turning to `O=S(=O)(Nc1cc2nc3ccccc3nc2n1Cc1ccccc1)c1ccc(Cl)cc1`, the inhibition was 24.5%.

For `CCCCN1Cc2c(nc3cc(-c4ccco4)[nH]n3c2=O)C1=O`, the inhibition is 31.7% (active). Take `COc1ccccc1/C=N/Nc1cc(N(C)C)nc(N(C)C)n1`: the inhibition was 11.9%. Turning to `CCCCn1c(NS(=O)(=O)c2ccccc2)c(S(=O)(=O)c2ccc(C)cc2)c2nc3ccccc3nc21`, the inhibition is 16.1%. With `O=[N+]([O-])c1ccc(C2Nc3cccc4cccc(c34)N2)cc1`, the inhibition was -5.1%. For `COc1ccc(CCn2c(N)c(C(=O)NCc3ccco3)c3nc4ccccc4nc32)cc1OC`, the inhibition was 1.65%. Under `Nc1ccc2c(c1)sc1ccccc12` stands -9.65%; under `Cc1ccc(C(=O)NC(C)c2nc3ccccc3n2CC(=O)Nc2c(C)cc(C)cc2C)cc1` (centres undefined), 25.5%. For the compound `CCOc1cc(/C=C2\C(=O)N(c3ccc(C(N)=O)cc3)N=C2C)ccc1OC(=O)c1cccs1`, the inhibition was -9.6%. Under `O=c1c2ccccc2nc2n1CCC2` stands 31.4% (active); under `CCOC(=O)C1CCCN(c2cc(NCCCO)c([N+](=O)[O-])c3nonc23)C1` (centres undefined), -8.1%; under `CCOc1ccc(C=Nc2cccc3ncccc23)cc1`, -2.35%.

In the case of `Fc1ccc(NC(=S)Nc2ccc3nccnc3c2)cc1`, the inhibition was 7.9%. Take `Cc1ccc(NC(=O)Nc2ccno2)cc1`: the inhibition was 48.2% (active). On to `O=C1C(=O)c2ccccc2C(O)=C1CCCCl`, for which the inhibition is -11.4%. Take `O=C(O)/C=C/C(=O)Nc1ccc(O)cc1`: the inhibition was -0.1%.

For the compound `Cc1ccc(S(=O)(=O)n2ccc(OC(=O)c3cccs3)n2)cc1`, the inhibition is 0.25%. As for `C=CCNc1nc(NCc2ccccc2)c(C#N)c2c1CN(C)CC2`, the figure is 18.9%.

Take `CSCC[C@H](NC(=O)Cc1c(C)c2c(cc(C)c3c(C)c(C)oc32)oc1=O)C(=O)O`: the inhibition was 48.5% (active). Under `COc1cc(OC)c2c(O)c3c(c(-c4c5c(c(O)c6c(OC)cc(OC)cc46)CO[C@@H](C)[C@H]5O)c2c1)[C@H](O)[C@H](C)OC3` stands 11%; under `CCCCC(=O)NC(c1ccccc1Cl)c1ccc2cccnc2c1O` (centres undefined), -42.6%. With `COc1cc(OC)cc(-c2nc(-c3ccccc3)no2)c1`, the inhibition was -17.7%. As for `COc1ccc(C)c2sc(NC(=O)c3cccc(N4C(=O)CCC4=O)c3)nc12`, the figure is 21%. As to `COc1ccc(C2=NN(C(=O)c3cccs3)C(c3ccccc3O)C2)cc1` (centres undefined), the inhibition was 8.65%. Under `COc1ccc(-n2c3nc4ccccc4nc3c3c(=N)oc(C)nc32)cc1` stands -1.2%; under `COC(=O)Cn1c2ccc(C)cc2c2nc(C)sc21`, 2.05%; under `CC1=NN(c2ccc(Br)cc2)C(=O)/C1=C/c1cccs1`, -19.8%.

In the case of `CCOc1cc2c(C#N)c(N3CCNCC3)nc(N)c2c(N)n1`, the inhibition was 47.2% (active).

`N#CC1=C(SCC(=O)NC23CC4CC(CC(C4)C2)C3)NC(=O)C(C#N)C12CCCCC2` (centres undefined): the inhibition is 4.6%.

On to `Cc1ccc(NC(=O)Cn2c(=O)oc3cc(S(=O)(=O)N4CCC(C)CC4)ccc32)cc1C`, for which the inhibition is -3.55%. Under `COc1ccc(NC(=O)C(=O)N/N=C\c2ccc(CNC(=O)C(=O)Nc3ccc(C)c(C)c3)o2)c(OC)c1` stands 15.9%; under `COCCCn1c(C(=O)N2CC(C)OC(C)C2)cc2c(=O)n3ccccc3nc21` (centres undefined), 46.4% (active).

Regarding `O=c1cc(CSc2nnnn2-c2ccccc2)nc(Nc2ccc(F)cc2)[nH]1`, the inhibition was 3.3%. Under `O=[N+]([O-])c1cc(Cl)cc(/C=N/NC(=S)Nc2ccc(S(=O)(=O)N3CCOCC3)cc2)c1O` stands 80.5% (active). Regarding `O=C(NCc1ccccc1)c1ccc2nc(-c3ccco3)c(-c3ccco3)nc2c1`, the inhibition is 15.6%. Under `CCOc1ccc(/C=C2/SC(=S)N(CCC(=O)Nc3ccc(C(=O)O)cc3)C2=O)cc1` stands 4.55%. With `Cc1ccc(NC(=O)CSc2nnc(-c3ccco3)c(-c3ccco3)n2)cc1`, the inhibition is 0.35%.

Regarding `Cn1c(-c2ccc(C=O)s2)nc2c3ccccc3c3ccccc3c21`, the inhibition was 22.3%.

`Cc1ccc(-c2nc3ccccc3o2)cc1NC(=O)c1ccc2c(c1)OCO2`: the inhibition is 16.6%. On to `COc1ccc(-n2c(N)c(C(=O)NCc3ccco3)c3nc4ccccc4nc32)cc1OC`, for which the inhibition is 11.5%.
